Results taken from PubChem BioAssay (NCATS).
Inconclusive results are not listed. A call without a number means that no potency is given here. Active and inactive are the calls of the source. The call rests on the fitted dose curve; in most records, active means well fitted curve in the direction sought with a large enough effect; inconclusive means small, poorly fitted or top-dose-only effect, or another doubt; inactive means no such curve, though single readings can be large; an effect the other way counts as inactive or inconclusive.

How the values were obtained:
[1] = target: Tyrosine-protein kinase Yes (Homo sapiens) (UniProt P07947); assay: qHTS for small molecule inhibitors of Yes1 kinase: Primary Screen (AID 686947); further: nearly all actives have a fitted effect of over 60% in size; further: potency means the concentration at half of the fitted maximal effect
In short: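 In this qHTS format, inhibition is expressed relative to DMSO controls with enzyme (maximum) and without enzyme (minimum). The 60 min room-temperature reaction uses 0.1 mM ATP, with ADP detected by luminescence.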

[2] = qHTS for small molecule inhibitors of Yes1 kinase: Counter Assay (AID 686950);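 further: no kinase present so only ADP-Glo detection of a fixed ADP amount is tested; luminescence from ADP-Glo reporting ADP in a fixed ATP and ADP mixture; series mostly up to about 77 µM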
In short: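 No kinase present; 0.08 mM ATP + 0.02 mM ADP in 50 mM Tris pH 7.5, 10 mM MgCl2, 150 mM NaCl, 1 mM DTT; 20 min compound preincubation, 60 min RT, ADP-Glo luminescence, normalized to ATP/ADP (max) and ATP-only (min).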

[3] = qHTS for compounds that reverse cellular toxicity of Amyloid beta (A-beta) peptide in yeast: LOPAC Validation Assay (AID 720559)
In short: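 Yeast expressing toxic A-beta grown with pinned compounds at 30 C for 48 hr. Growth measured as absorbance at 600 nm; data normalized to DMSO and to an equimolar FeCl3/clioquinol mixture as positive control.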

Chain of Tyrosine-protein kinase Yes (Homo sapiens) (P07947 whole entry, looked up): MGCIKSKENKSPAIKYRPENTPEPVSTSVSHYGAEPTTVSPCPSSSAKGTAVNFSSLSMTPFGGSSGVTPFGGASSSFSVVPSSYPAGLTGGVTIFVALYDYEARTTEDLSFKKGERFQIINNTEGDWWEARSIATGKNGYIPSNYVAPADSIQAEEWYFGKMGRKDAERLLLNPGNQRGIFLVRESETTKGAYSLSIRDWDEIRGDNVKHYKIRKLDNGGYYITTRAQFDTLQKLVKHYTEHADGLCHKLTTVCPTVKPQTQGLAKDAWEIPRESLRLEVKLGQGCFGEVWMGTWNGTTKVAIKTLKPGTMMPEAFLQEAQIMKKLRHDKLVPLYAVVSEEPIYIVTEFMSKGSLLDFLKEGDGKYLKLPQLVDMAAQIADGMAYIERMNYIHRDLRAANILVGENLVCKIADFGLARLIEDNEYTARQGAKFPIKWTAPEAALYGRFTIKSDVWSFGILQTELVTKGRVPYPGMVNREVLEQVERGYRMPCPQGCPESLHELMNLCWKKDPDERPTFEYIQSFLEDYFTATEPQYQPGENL

| Structure (SMILES) | Potency [1] | outcome [2] | outcome [3] |
| --- | --- | --- | --- |
| Cc1cc([C@@H](C)Nc2ccccc2C(=O)O)c2nc(N3CCOCC3)cc(=O)n2c1 | inactive | inactive | – |
| COc1ccccc1-c1cccc(-c2c(O)c3cc(C#N)c(Cl)cc3[nH]c2=O)c1 | inactive | inactive | – |
| C[C@H](NC(=O)Cc1cc(F)cc(F)c1)C(=O)N[C@@H]1C(=O)N(C)c2ccccc2-c2ccccc21 | inactive | inactive | – |
| CC(c1cc2ccccc2s1)N(O)C(N)=O (centres undefined) | inactive | inactive | – |
| CC1(C)SCCN(S(=O)(=O)c2ccc(OCC#CCO)cc2)[C@@H]1C(=O)NO | inactive | inactive | – |
| CCOc1ccn(-c2ccc(F)cc2)c(=O)c1C(=O)Nc1ccc(Oc2ccnc(N)c2Cl)c(F)c1 | 1940 nM (active) | inactive | – |
| C[C@@H]1C[C@H]2[C@@H]3CCC4=CC(=O)C=C[C@]4(C)C3(F)[C@@H](O)C[C@]2(C)[C@@]1(O)C(=O)CO (some centres undefined) | 34500 nM (active) | inactive | – |
| CCOc1cc(C=C2C(=O)N(c3ccccc3)N=C2C)cc(Cl)c1OCC(=O)OC | inactive | inactive | – |
| OCCn1cc(-c2cnc3nnn(Cc4ccc5ncccc5c4)c3n2)cn1 | inactive | inactive | – |
| O=C(NOC[C@H](O)CO)c1ccc(F)c(F)c1Nc1ccc(I)cc1F | inactive | inactive | – |
| COc1ccc(-c2ccc3c(N4CCOCC4)nc(N4C[C@@H](C)O[C@@H](C)C4)nc3n2)cc1CO | inactive | inactive | – |
| CCN(c1ccccc1)c1cc(NC)[n+](C)c(C)n1 | inactive | inactive | – |
| COc1ccc(-c2c(-c3ccc(O)cc3O)n[nH]c2C)cc1 | 8670 nM (active) | inactive | – |
| CCN(CC)CCCC(C)Nc1nc(C)cc(Nc2ccc3nc(C)cc(N)c3c2)n1 (centres undefined) | inactive | inactive | – |
| Oc1cccc(-c2nc(N3CCOCC3)c3oc4ncccc4c3n2)c1 | inactive | inactive | – |
| O=C(c1cc(Cc2n[nH]c(=O)c3ccccc23)ccc1F)N1CCN(C(=O)C2CC2)CC1 | inactive | inactive | – |
| COCC(=O)NCC=Cc1ccc2ncnc(Nc3ccc(Oc4ccc(C)nc4)c(C)c3)c2c1 | 5470 nM (active) | inactive | – |
| O=c1[nH]c(-c2ccc(C(F)(F)F)cc2)nc2c1CSCC2 | inactive | inactive | – |
| COc1ccc2c3n(c(=NC(=O)c4cccnc4)nc2c1OC)CCN3 | inactive | inactive | – |
| COc1ccc(-c2ccc3c(N4CCOC[C@H]4C)nc(N4CCOC[C@H]4C)nc3n2)cc1CO | inactive | inactive | – |
| CCOc1cc(N2CCC(O)CC2)ccc1Nc1ncc2c(n1)N(C)c1ccccc1C(=O)N2C | inactive | inactive | – |
| CNC(=O)c1ccc(N2C(=S)N(c3ccc(C#N)c(C(F)(F)F)c3)C(=O)C2(C)C)cc1F | inactive | inactive | – |
| O=C(OCC#CCSc1nnc(-c2ccc3ccccc3c2)o1)c1cc2ccccc2s1 | inactive | inactive | – |

| Structure (SMILES) | Potency [1] | outcome [2] | outcome [3] |
| --- | --- | --- | --- |
| COc1cccc2cc(-c3nc(C4CCC(C(=O)O)CC4)n4ncnc(N)c34)[nH]c12 (centres undefined) | 68.8 nM (active) | inactive | – |
| CC1(C)Cc2c(-c3ccccc3)c(-c3ccc(Cl)cc3)c(CC(=O)O)n2C1 | inactive | inactive | – |
| Cc1oncc1C(=O)Nc1ccc(C(F)(F)F)cc1 | inactive | inactive | – |
| O=C1[C@H](Cc2ccc(O)cc2)N2C(=O)CCN(C(=O)NCc3ccccc3)[C@H]2CN1Cc1cccc2ccccc12 | inactive | inactive | – |
| O=C(O)CCc1ccc(NCc2cccc(Oc3ccccc3)c2)cc1 | inactive | inactive | – |
| O=C(O)[C@@H](c1ccc(OCc2ccc3ccccc3n2)cc1)C1CCCC1 | inactive | inactive | – |
| Cc1csc(NC(=O)c2sc3nc4c(c(C(F)(F)F)c3c2N)CCC4)n1 | inactive | inactive | – |
| Cc1cc(-c2nnc3n2CCCCC3)c(C)n1-c1ccc(F)cc1 | 34500 nM (active) | inactive | – |
| O=S(=O)(N=Cc1c(O)ccc2ccccc12)c1cccs1 | inactive | inactive | – |
| CCOC(=O)N[C@@H]1CC[C@@H]2[C@@H](C1)C[C@H]1C(=O)O[C@H](C)[C@H]1[C@@H]2C=Cc1ccc(-c2cccc(F)c2)cn1 | inactive | inactive | – |
| Cc1cc(SCc2sc(-c3ccc(C(F)(F)F)cc3)nc2C)ccc1OCC(=O)O | inactive | inactive | – |
| CCC(C)N(C)C(=O)c1cc2ccccc2c(-c2ccccc2Cl)n1 (centres undefined) | inactive | inactive | inactive |
| C[C@]12CC[C@H](O)CC1=CC[C@@H]1[C@H]2CC[C@]2(C)C(c3cccnc3)=CC[C@H]12 | inactive | inactive | – |
| CCn1c(-c2nonc2N)nc2c(C#CC(C)(C)O)ncc(OC[C@H]3CCCNC3)c21 | – | inactive | – |
| O=C(Nc1ccc(F)c(C(F)(F)F)c1)Nc1nnc(-c2ccncc2)s1 | inactive | inactive | – |
| Nc1ncnc2nc(-c3ccc(N4CCOCC4)nc3)cc(-c3cccc(Br)c3)c12 | 3450 nM (active) | inactive | inactive |
| Cn1cc(-c2ccc3nnc(C(F)(F)c4ccc5ncccc5c4)n3n2)cn1 | inactive | inactive | – |
| Cc1c(CCOc2ccc(C(=O)O)cc2)c2cc(Cl)ccc2n1C(c1ccccc1)c1ccccc1 | – | inactive | – |
| CCCCCCCc1ccc(CCc2cccc(O)c2C(=O)O)cc1 | – | inactive | – |
| Nc1nc2ccc(OC(F)(F)F)cc2s1 | inactive | inactive | inactive |
| C#Cc1cccc(Nc2ncnc3cc(OCCOC)c(OCCOC)cc23)c1 | – | inactive | – |
| Cc1cccc(-c2[nH]c(C(C)(C)C)nc2-c2ccc3nccnc3c2)n1 | 688 nM (active) | inactive | inactive |
| NC(=O)c1ccc(I)c([N+](=O)[O-])c1 | – | inactive | – |

| Structure (SMILES) | Potency [1] | outcome [2] | outcome [3] |
| --- | --- | --- | --- |
| CCCc1nn(C)c2c(=O)[nH]c(-c3cc(S(=O)(=O)N4CCN(C)CC4)ccc3OCC)nc12 | inactive | inactive | – |
| Cc1ccc(NC(=O)c2cccc(C(C)(C)C#N)c2)cc1Nc1ccc2ncn(C)c(=O)c2c1 | – | inactive | – |
| Cc1ccc(-n2nc(C(C)(C)C)cc2NC(=O)Nc2ccc(OCCN3CCOCC3)c3ccccc23)cc1 | – | inactive | – |
| CC1(C)CNc2cc(NC(=O)c3cccnc3NCc3ccncc3)ccc21 | – | inactive | – |
| CCc1cc(Nc2nccc(-c3c(-c4ccc(OC)c(C(=O)Nc5c(F)cccc5F)c4)nc4ccccn34)n2)c(OC)cc1N1CCC(N2CCN(S(C)(=O)=O)CC2)CC1 | – | inactive | – |
| CCCn1c(=O)c2[nH]c(C34CC5CC3C[C@@H](C5)C4)nc2n(CCC)c1=O | inactive | inactive | – |
| S=C(NCc1ccc2c(c1)OCO2)N1CCN(c2ncnc3c2oc2ccccc23)CC1 | inactive | inactive | – |
| O=C(Nc1nc2ccccc2n1CCN1CCOCC1)c1cccc([N+](=O)[O-])c1 | inactive | inactive | inactive |
| Cc1[nH]c(=O)c(C#N)cc1-c1ccc2nccn2c1 | inactive | inactive | inactive |
| NC(=O)C1CCCc2c1[nH]c1ccc(Cl)cc21 (centres undefined) | – | inactive | – |
| CC(C)(C)OC(=O)CN(Cc1ccc(Cl)cc1)Cc1ccc([N+](=O)[O-])s1 | – | inactive | – |
| Nc1nccc(-c2ccc3noc(-c4ccc(Cl)cc4)c3c2)n1 | inactive | inactive | – |
| OC(CN1CCC(Cc2ccc(F)cc2)CC1)c1ccc(Cl)cc1 (centres undefined) | inactive | inactive | inactive |
| CCOc1ccc(Cc2cc([C@@H]3O[C@H](CO)[C@@H](O)[C@H](O)[C@@H]3O)ccc2Cl)cc1 | inactive | inactive | – |
| Cc1cnc(Nc2ccc(OCCN3CCCC3)cc2)nc1Nc1cccc(S(=O)(=O)NC(C)(C)C)c1 | inactive | inactive | – |
| COc1cc(F)c(F)c(Nc2ccc(I)cc2F)c1NS(=O)(=O)C1(C[C@H](O)CO)CC1 | – | inactive | – |
| N#CC[C@H](C1CCCC1)n1cc(-c2ncnc3[nH]ccc23)cn1 | – | inactive | – |
| CNCc1ccc(-c2[nH]c3cc(F)cc4c3c2CCNC4=O)cc1 | 308 nM (active) | inactive | – |
| Cc1cc2c(F)c(Oc3ncnn4cc(OC[C@@H](C)O)c(C)c34)ccc2[nH]1 | – | inactive | – |
| COc1cc(Nc2ncc3c(n2)-c2ccc(Cl)cc2C(c2c(F)cccc2OC)=NC3)ccc1C(=O)O | 21.8 nM (active) | inactive | – |
| CCOc1cc(C(=O)Nc2ccc(Cl)c(-c3nc4ccccc4[nH]3)c2)cc(OCC)c1OCC | inactive | inactive | – |
| CCCS(=O)(=O)Nc1ccc(F)c(C(=O)c2c[nH]c3ncc(-c4ccc(Cl)cc4)cc23)c1F | 1370 nM (active) | inactive | – |
